# Only a sample is shown.
# aSyn 5UTR act – Activators working through SNCA 5'UTR binding (MLPCN); alpha-synuclein 5'UTR reporter, activators screen; activity score, % (tested at 7.5 µM), hits read low; 7.1% of 300,000 active; AID 1814; in the data active = activity score below about -60%
# Numbers without * were called inactive.
SMILES,aSyn 5UTR act
COC(=O)C1CC23C=CCN4CCC5(c6ccccc6NC15C2C)C43 (configuration not stated),94
Cc1ccccc1NC(=S)Nc1ccc2cn[nH]c2c1,-104*
O=C(Nc1ccc2c(c1)OCO2)Oc1ccccc1,-106*
Cc1cc(=O)oc2cc(NC(=O)C3COc4ccccc4O3)ccc12 (configuration not stated),-62*
O=C(Nc1ncc2c(n1)CC(c1ccco1)CC2=O)c1ccccc1 (configuration not stated),-72*
O=C(NC(=S)Nc1ccccc1F)c1ccc(Br)o1,-66*
O=C(Nc1ccc2oc(-c3ccccc3)nc2c1)c1cc(-n2cnnc2)ccc1Cl,-64*
CSc1ccccc1OCc1cc(C(=O)N(C)Cc2cnccn2)no1,-97*
NC(=O)COc1ccc2oc(-c3ccccc3)cc(=O)c2c1,-166*
O=C(CSCc1ccco1)N1CCc2ccccc21,-83*
N#C/C(=C\C=C\c1ccccc1)C(=O)NCc1ccco1,-63*
Oc1ccc(-c2csc(-c3cccnc3)n2)c(O)c1,-101*
Cc1c(C(=O)Nc2ccccn2)oc2ccccc12,-259*
C[n+]1c(/C=C/c2ccc(O)cc2)ccc2ccccc21,-172*
Cc1cccc(NC(=O)c2ccc3c(c2)CCN3S(C)(=O)=O)c1,-203*
Cc1ccc2[nH]c3c(N4CCCCCC4)ncnc3c2c1,-127*
Cc1ccc(N=Nc2[nH]c3ccccc3c2O)cc1,-80*
Cc1nc(S(=O)(=O)NC2CCCCC2)c(C#N)c(C)c1Cl,-91*
COc1ccc(/C=C/C(=O)NC(=S)N2CCN(c3ccccn3)CC2)cc1,-122*
Cc1cc(C)nc(N/N=C/c2ccccc2)n1,-73*
CC(=O)Nc1ccc(-n2cc(-c3ccccc3)[nH]c2=S)cc1,-81*
Cc1cc2ccccc2n1CCNC(=O)c1ccccc1,-114*
COc1ccc2c(c1)CC/C2=N\NC(=O)c1ccccc1,-111*
CC(=O)c1sc(N/N=C\c2ccccc2O)nc1C,-188*
O=C(NC1CCCCCCC1)c1ccc(Br)cc1,-92*
SMILES,aSyn 5UTR act
CCN1C/C(=C/c2ccc(N3CCOCC3)cc2)C(=O)/C(=C/c2ccc(N3CCOCC3)cc2)C1,-412*
COc1ccccc1Nc1ccc(Nc2ccccc2OC)nn1,-171*
Cc1cc(C)c(NC(=O)Nc2ccc3c(c2)OCO3)c(C)c1,-71*
O=[N+]([O-])c1ccccc1OCc1nc(-c2cccs2)no1,-114*
COc1ccc(-c2ccc(SCC(=O)Nc3cccc(C(C)=O)c3)nn2)cc1OC,-82*
Cc1cc(C(=O)Nc2nc3ccc(S(C)(=O)=O)cc3s2)c(C)o1,-108*
Cc1cc(=O)oc2c(C(=O)/C=C\c3cccs3)c(O)ccc12,-89*
C(=N\N1CCN(c2ccccn2)CC1)/c1ccccn1,-115*
Cc1ccc(-c2onc3ccc(Cl)cc23)cc1,-63*
O=C(Nc1ccc(-c2nc3ccccc3[nH]2)cc1)c1ccco1,-133*
O=C1c2ccccc2C(=O)N1CCSc1ccccc1,-191*
Cc1ccsc1/C=N/Nc1nc2ccccc2[nH]1,-213*
C=CCNc1ncnc2c1[nH]c1ccc(C)cc12,-184*
COCCn1c(C)cc(C(=O)CSc2nc3ccccc3c(=O)n2Cc2ccco2)c1C,-176*
COc1ccc(C(=O)Nc2ccc3[nH]ccc3c2)cc1,66
CCOc1ccc(NC(=O)c2ccccc2SC)cc1,-110*
Clc1ccc(OCCn2cnc3ccccc32)c(Cl)c1,-126*
COc1ccc(S(=O)(=O)N2CCOCC2)cc1NC(=O)CCNC(=O)c1ccc(Br)cc1,77
Nc1c(C(=O)Nc2ccccc2F)sc2nc(-c3ccco3)ccc12,-118*
COC(=O)c1sc2nc3c(cc2c1N)CCCC3,-143*
O=C(Nc1cccc(Cl)c1)c1ccc2c(c1)OCCO2,-123*
Cn1c(SCc2ccc(F)cc2)nnc1-c1cccs1,-108*
COc1ccc(C(=O)Nc2ccc(NC(=O)c3ccccc3OC)nc2)cc1,-96*
Clc1cccc2sc(-c3nnc(-c4ccccc4)o3)c(Cl)c12,-137*
O=C(CSc1nnc(-c2cccs2)o1)N1CCCCC1,-99*
SMILES,aSyn 5UTR act
NC(=O)C1CC(=O)N(c2ccc(OCc3ccc([N+](=O)[O-])cc3)cc2)C1 (configuration not stated),-128*
Cc1ccc(C(=O)NCc2ccccn2)c(Cl)c1,-92*
CC(C)(C)c1ccc(CSc2nc(N)cc(=O)[nH]2)cc1,-79*
N/C(COc1ncn(-c2ccccc2)n1)=N\S(=O)(=O)c1ccccc1,18
CCOC(=O)c1sc(Nc2nc3ccc(OC)cc3s2)cc1C,-69*
O=C(c1ccccc1)c1ccc(N2CCOCC2)c(F)c1,-145*
COc1ccc(/C=C/C(=O)c2ccc([N+](=O)[O-])o2)cc1OC,61
Cc1csc(NC(=O)CSc2ncc(-c3ccccc3)[nH]2)n1,-97*
O=C(NNC(=O)c1ccccc1OCc1ccccc1)c1ccccc1O,65
CCN=C1S/C(=C\c2ccc(Sc3ccc(Cl)cc3)o2)C(=O)N1CC,57
Cc1cc(O)c(C(=O)/C=C/c2ccc(C(C)C)cc2)c(=O)o1,-129*
Nc1oc2ccccc2c(=O)c1-c1ccc2c(c1)OCO2,-75*
CN(C)S(=O)(=O)Oc1cccc(C(=O)Nc2ccccc2Cl)c1,-91*
CC(=O)Nc1ccc2nc(C3CC3)n(Cc3ccc(Cl)cc3)c(=O)c2c1,-165*
COC(=O)c1ccc(NC(=O)C(=O)c2c[nH]c3ccccc23)cc1,-93*
CCCCN1CC(O)=C(c2nc3ccccc3s2)C1=N,-167*
Cc1cccc(Nc2nc(-c3ccc(F)c(C)c3)cs2)n1,-249*
COc1ccccc1NC(=O)Cn1c(CN2CCCCC2)nc2ccccc2c1=O,-63*
CCOc1ccc(OCC(=O)Nc2nccs2)cc1,69
O=C(Nc1ccccc1)Nc1ccc2ocnc2c1,-117*
O=C1C=C(c2cc3ccccc3s2)CCC1,-86*
O=C(Nc1nccs1)c1ccc(-c2ccc([N+](=O)[O-])cc2)o1,-141*
Cc1ccc(Nc2nc(Nc3ccc(C)cc3)nc(SC3=NCCS3)n2)cc1,-95*
Cc1nnnn1/C(=C\c1ccccc1)C(=O)OCC(=O)Nc1ccc(Cl)cc1F,-71*
Nc1[nH]n(-c2ccccc2)c(=O)c1N=Nc1ccc2c(c1)OCO2,-205*
SMILES,aSyn 5UTR act
Cc1ccc(OCC(=O)Nc2ccc3c(c2)nc(CCN2CCN(C)CC2)n3C)cc1,105
CCNC(=O)NC(=O)C(C)Oc1ccc(Br)cc1Br (configuration not stated),-78*
CCOC(=O)c1ccc(NS(=O)C23CC4CC(CC(C4)C2)C3)cc1 (configuration not stated),-110*
O=C(Nc1ccccc1Cl)c1ccc2nccnc2c1,-96*
Cc1cc(NC(=O)Nc2ccc3c(ccn3C)c2)sn1,-121*
COc1ccc(NC(=O)Nc2ccc(F)c(Cl)c2)cc1,-140*
O=C(NCCSCc1ccco1)Nc1cccc(Cl)c1,-126*
O=C(Nc1ccc(F)cc1F)c1ccc2ncsc2c1,-120*
O=C(NCc1cccnc1)Nc1ccc(Cl)c(Cl)c1,-110*
C/C(=N\NC(=O)CC(C)C)c1ccc(N2CCCCC2)cc1,-62*

# Screening results from PubChem.
